In PubChem BioAssay AID1053205 (Broad Institute, 2014):
Measured potencies and affinities stand elsewhere. Results filed as inconclusive are left out. Calls of active or inactive are those of the source.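 The calls were made as follows: active = compounds lowering the FRET ratio whose fitted half-maximal concentration is at most twice their top tested dose; inconclusive = flat partial drop between 30 and 70 percent, or bad fit; inactive = the rest.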

biological target: Voltage-dependent L-type calcium channel subunit alpha-1D (Homo sapiens) (UniProt Q01668); assay: disruptors of CaV1.3 IQ/ICDI domain association – cell-based, HEK293, YFP-IQ/CFP-ICDI FRET, cherry-picks, dose response (AID 1053205); conditions: HEK293 YFP-IQ/CFP-ICDI FRET ratio, 10 min; series mostly up to 35 µM;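 also: 0% = median of neutral control wells and -100% = median of positive control wells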
Sequence (Q01668 whole entry, looked up, the tested form may be a part): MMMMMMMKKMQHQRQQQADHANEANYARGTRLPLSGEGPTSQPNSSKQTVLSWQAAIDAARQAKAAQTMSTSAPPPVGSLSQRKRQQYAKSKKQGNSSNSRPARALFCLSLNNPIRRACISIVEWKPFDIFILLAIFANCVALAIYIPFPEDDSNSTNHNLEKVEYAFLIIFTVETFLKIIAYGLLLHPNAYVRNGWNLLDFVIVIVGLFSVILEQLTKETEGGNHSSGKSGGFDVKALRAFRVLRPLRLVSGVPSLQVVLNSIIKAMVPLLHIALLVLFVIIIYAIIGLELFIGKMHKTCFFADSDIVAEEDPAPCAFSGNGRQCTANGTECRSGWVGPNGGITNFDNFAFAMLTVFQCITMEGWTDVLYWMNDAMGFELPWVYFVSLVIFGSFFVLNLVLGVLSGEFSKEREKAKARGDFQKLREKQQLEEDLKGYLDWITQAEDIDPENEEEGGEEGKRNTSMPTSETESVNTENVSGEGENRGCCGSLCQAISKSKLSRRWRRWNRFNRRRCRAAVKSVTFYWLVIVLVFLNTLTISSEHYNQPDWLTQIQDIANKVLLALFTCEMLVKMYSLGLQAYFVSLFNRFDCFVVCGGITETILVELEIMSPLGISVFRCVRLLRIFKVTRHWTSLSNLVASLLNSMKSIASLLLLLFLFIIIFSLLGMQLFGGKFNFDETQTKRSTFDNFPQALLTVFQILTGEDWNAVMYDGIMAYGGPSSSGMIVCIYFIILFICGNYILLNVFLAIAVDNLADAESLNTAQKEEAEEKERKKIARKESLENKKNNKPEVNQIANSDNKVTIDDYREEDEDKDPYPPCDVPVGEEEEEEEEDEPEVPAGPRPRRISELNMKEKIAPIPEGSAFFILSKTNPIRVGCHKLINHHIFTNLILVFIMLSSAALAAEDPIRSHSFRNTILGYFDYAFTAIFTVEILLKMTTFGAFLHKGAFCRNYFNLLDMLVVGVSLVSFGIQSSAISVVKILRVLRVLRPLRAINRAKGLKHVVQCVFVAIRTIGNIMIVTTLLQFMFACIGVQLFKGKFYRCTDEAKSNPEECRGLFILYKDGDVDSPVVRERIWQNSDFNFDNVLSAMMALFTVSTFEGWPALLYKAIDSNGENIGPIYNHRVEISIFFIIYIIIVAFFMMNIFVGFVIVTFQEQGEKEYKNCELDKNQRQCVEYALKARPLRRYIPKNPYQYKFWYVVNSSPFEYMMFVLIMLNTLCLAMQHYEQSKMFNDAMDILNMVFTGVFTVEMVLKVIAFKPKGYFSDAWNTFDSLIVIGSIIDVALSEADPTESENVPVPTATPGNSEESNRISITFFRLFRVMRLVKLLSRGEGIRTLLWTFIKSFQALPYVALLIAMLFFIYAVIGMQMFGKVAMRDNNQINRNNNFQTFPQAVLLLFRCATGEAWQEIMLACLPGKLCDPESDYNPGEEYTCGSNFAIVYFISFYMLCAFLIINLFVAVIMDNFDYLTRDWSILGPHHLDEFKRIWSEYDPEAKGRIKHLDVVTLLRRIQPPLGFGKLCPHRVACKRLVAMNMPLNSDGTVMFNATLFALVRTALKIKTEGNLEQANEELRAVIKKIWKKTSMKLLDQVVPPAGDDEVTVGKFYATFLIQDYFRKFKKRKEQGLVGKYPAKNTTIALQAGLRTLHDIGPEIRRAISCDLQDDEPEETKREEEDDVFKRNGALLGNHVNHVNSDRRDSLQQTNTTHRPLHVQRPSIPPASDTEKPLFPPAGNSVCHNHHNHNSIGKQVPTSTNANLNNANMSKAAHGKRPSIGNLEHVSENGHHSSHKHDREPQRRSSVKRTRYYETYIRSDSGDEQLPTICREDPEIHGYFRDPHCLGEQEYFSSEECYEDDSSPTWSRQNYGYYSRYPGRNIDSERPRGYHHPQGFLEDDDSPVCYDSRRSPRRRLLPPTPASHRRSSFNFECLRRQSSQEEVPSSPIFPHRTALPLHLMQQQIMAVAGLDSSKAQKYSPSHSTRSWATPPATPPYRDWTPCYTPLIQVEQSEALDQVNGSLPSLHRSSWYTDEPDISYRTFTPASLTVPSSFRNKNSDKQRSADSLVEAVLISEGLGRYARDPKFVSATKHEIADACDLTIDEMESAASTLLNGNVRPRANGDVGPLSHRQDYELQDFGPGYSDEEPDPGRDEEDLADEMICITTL

outcome, inactive:
CSC1=NSC2=NC(=O)/C(=C/c3coc4ccc(O)cc4c3=O)C(=N)N12
c1ccc2cc3c(NCCN4CCOCC4)ccnc3cc2c1
N#CC1=C(N)Oc2cc(N)ccc2C1c1ccc(F)cc1F (configuration not stated)
COCc1cc(C)nc(SCC(=O)Oc2ccc(Cl)cc2)c1C#N
O=C(NCc1cc(C(F)(F)F)ccc1Cl)c1cccc2c1C(=O)c1ccc(Cl)cc1S2(=O)=O
CN(C)C(=O)CSc1nc2ccc(C(=O)c3ccccc3)cc2[nH]1
Cc1cccc2sc(NNC(=O)c3ccc(S(=O)(=O)N4CCCC(C)C4)cc3)nc12 (configuration not stated)
Cc1cccn2c(=O)c3cc(C#N)c(=NC(=O)c4cccs4)n(CC(C)C)c3nc12
CC1=C(C(=O)N2CCN(c3cc(C)ccc3C)CC2)C2(CCCCC2)OC1=O
Cc1cc(CNC(=O)c2ccc3c(c2)OCO3)c2ccccc2n1
Cn1cc(C(c2ccccc2OCC(=O)O)c2cn(C)c3ccccc23)c2ccccc21
Cc1c(C=O)c2ccccn2c1C(=O)c1cccs1
COCCNC(=O)c1cc2c(=O)n3cccc(C)c3nc2n(Cc2ccncc2)c1=N
CCN(CC)CCCNc1nc(C)cc(COC)c1C#N
Cc1ccc(S(=O)(=O)c2cc3c(=O)n4ccccc4nc3n(C)c2=N)cc1
CCc1cccc(OC2OC(CO)C(O)C(O)C2NC(C)=O)c1 (configuration not stated)
O=[N+]([O-])c1cccc(-c2n[nH]c(=S)n2-c2ccc(Br)cc2)c1
Cc1ccc(NC(=O)Nc2ccnc(-c3cccnc3)n2)cc1
Cc1ccc(OCC(=O)NNc2c3ccccc3nc3ccccc23)cc1
N#Cc1c2ccc(O)cc2n2ccccc12
O=C(CCc1c[nH]c2ccccc12)OCC(=O)c1ccccc1
Cc1noc(C)c1S(=O)(=O)N(CC(=O)N1CCCCCC1)c1ccc(C(C)C)cc1
O=C(Nc1ccc2c(c1)OCCO2)c1ccc(NC(=O)C2CCCO2)cc1 (configuration not stated)
COc1ccccc1OCc1ccc(C(=O)N(C)c2ccccc2)o1
CCc1ccccc1S(=O)(=O)Cc1ccc(C(=O)N2CCN(c3ccccc3OC)CC2)o1
N#CC(C#N)=C1C=CC=CN1/C(=C\c1ccccc1)C(=O)c1cccs1
CCOC(=O)C1=CN(CC2CCCO2)C=C(C(=O)OCC)C1c1ccccc1C(F)(F)F (configuration not stated)
COc1ccc(C(=O)Oc2cc(N)n(S(=O)(=O)c3ccccc3)n2)cc1
CSc1ccc(Cl)c(C(=O)N2CCOc3ccccc32)c1
COC(=O)C1=CN(C)C=C(C(=O)OC)C1c1ccccc1Cl
CCC(C)NC(=S)N1CCN(Cc2ccc3c(c2)OCO3)CC1 (configuration not stated)
Cc1c(C(=O)NCc2cccc([N+](=O)[O-])c2)sc(=O)n1Cc1cccc(F)c1
CCCCn1nc(NC(=O)c2cccs2)c2cc3cc(OC)ccc3nc21
CC(C)CCN(CCC(C)C)CC(O)Cn1c2ccccc2c(=O)c2ccccc21 (configuration not stated)
COc1cc(/C=C(\C#N)C(=O)NC(C)C)cc(Cl)c1O
C/C(=N\NC(=O)CC#N)c1cc2ccc(O)cc2oc1=O

FRET change, negative = inhibition, inactive:
COc1ccc(CNC(=O)c2sc(=O)n(Cc3ccc(C)cc3)c2C)cc1OC 4.95% [at 8 µM]
